# Test results: ChEMBL document CHEMBL3988442, “University of Dundee, Small-Polar-MMV Screening Library” (2021)
# Hit rate of the full screen: of about 48,000 compounds, about 13,000 (27%) showed an effect of 50% or more. The list shows a part of the results.
# System: Wolbachia pipientis
# Assay: Anti-Wolbachia Cell-Based Screen
# Type: functional
# Parameters: scale not given: in the data most compounds retested in dose-response had high values
# Settings: 5 µM
row,SMILES,Percent Effect [%]
1,COCC1CC2(CCN(Cc3nccs3)CC2)CN1Cc1ccccn1.O=C(O)C(F)(F)F.O=C(O)C(F)(F)F.O=C(O)C(F)(F)F (stereo not given),106.7
2,O=C(c1cnc(O)cn1)N(Cc1ccsc1)CC1CCCO1 (stereo not given),-2.864
3,CC1(C(=O)NCc2cccnc2Oc2ccc(F)c(F)c2)CCCNC1 (stereo not given),-1.745
4,CCNC(=O)[C@@H]1C[C@H](N)CN1c1cc(CC)nc(N(C)C)n1,116.6
5,CN1CCCc2ccc(S(=O)(=O)NC(=O)C3CC=CC3)cc21,-3.642
6,Cc1noc(C2CCN(C(C)c3nc(C4CC4)no3)CC2)n1 (stereo not given),2.218
7,Cc1cc(C)c(CNC(=O)N2CCCN(C(=O)C(C)C)CC2)c(C)c1,-1.6
8,CCn1/c(=N/C(=O)CSCC(=O)Nc2nccs2)sc2ccccc21,6.405
9,COc1ccc(CN2CC[C@H]3[C@H](CO[C@H]3CNC(=O)N(C)C)C2)cc1.O=C(O)C(F)(F)F,1.388
10,Cc1ccc2c(C(=O)N(C)C)cc(-c3cnn(CCO)c3)nc2c1C,115.7
11,N#CC1C(=O)Nc2c(cnn2C2CCCC2)C12CCCCC2 (stereo not given),30.08
12,CC(C(=O)N1CCc2sccc2C1)N1CCCN(C2CC2)CC1 (stereo not given),6.579
13,CN(C)CCN1CCOC2(CCN(c3nccs3)CC2)c2ccccc21,-12.88
14,CCN(Cc1ccccc1C)S(C)(=O)=O,-4.247
15,CCN1CCC(NC(=O)N(C)Cc2csc3ccccc23)CC1,1.913
16,Cn1c(=O)n(C)c2cc(NS(=O)(=O)Cc3ccccc3)ccc21,78.16
17,Cc1ccsc1CN(C)C(=O)C1CCCN(C(N)=O)C1 (stereo not given),8.59
18,Brc1ccc(C2(NCc3noc(C4CC4)n3)CCC2)cc1,4.263
19,Cc1ccc(C(=O)N2CC(=O)N(Cc3cccs3)CC(O)C2)cc1 (stereo not given),76.19
20,Cc1nc(CCN)cc(N2CCCN(C(=O)c3ccco3)CC2)n1,-5.504
21,CCc1cnc(N)nc1NCc1ccc(OC)cc1OC,-6.529
22,Cn1c(C(=O)NCC2(N)CCCC2)cc2ccccc21,105.3
23,NC(=O)CCn1cc(CNCCCc2ccncc2)c2ccccc21,-11.7
24,CC(C)COC(=O)N1[C@@H](c2ccco2)[C@@H](CO)C[C@]12CCCCNC2=O,102

row,SMILES,Percent Effect [%]
1,CC(C(=O)NCc1ccnc(OC2CCCC2)c1)n1cncn1 (stereo not given),10.69
2,CN(C)S(=O)(=O)c1ccc(CN2CCCC2c2ccc[nH]2)o1 (stereo not given),-2.919
3,COc1ccc(C)cc1S(=O)(=O)NCC(c1cccn1C)N(C)C (stereo not given),4.095
4,COc1cc(N2C[C@@H](C)[C@](O)(C3CC3)C2)nc(N)n1,-24.25
5,COCCN(Cc1cnn(C)c1)c1nc2c(s1)c(C)nn2C,-9.354
6,Cc1nn(C)c(C)c1C1CCCN1C(=O)Cc1cn2ccsc2n1 (stereo not given),10.74
7,Cn1cnnc1CC1CCN(Cc2nn(C)c3cccc(Cl)c23)CC1,-2.14
8,COc1cccc(CN2C[C@@H](F)[C@@H](OCc3nc4cnccc4[nH]3)C2)c1,-9.076
9,CC(=O)Nc1ccc2nn(C(C)C)cc2c1,3.305
10,CCn1nnc2cc(C(=O)N3CCCC3Cn3cc(C)cn3)ccc21 (stereo not given),-10.21
11,Cc1cccc(N2CCOCC3(C2)CN(c2ccoc2)C(=O)CO3)n1.O=C(O)C(F)(F)F (stereo not given),101.1
12,CCOc1ccc(-c2c(-c3ccccc3)ncn2C2CCNC2)cn1 (stereo not given),5.482
13,CN(C)C(=O)C1CCC2(CCN(C(=O)Nc3ccccc3)CC2)O1 (stereo not given),111.7
14,CC1(C)OCC(CNC(=O)c2cnn(-c3cccc(Cl)c3Cl)c2N)O1 (stereo not given),190.2
15,Cc1ccc(Cl)c(CN2CCN(C)C(C(=O)O)C2)c1F (stereo not given),102.6
16,Cc1occc1C(=O)N1CCCN(Cc2nccn2C)CC1,92.51
17,COc1ccccc1C(=O)Nc1c(C)cnn1CC1CC1,-3.808
18,N#Cc1cccnc1N1CCCN(C(=O)CCn2cccn2)CC1,107
19,CC(C)(C)c1ccn(C2(C(=O)O)CCN(c3ccncc3F)CC2)n1,0.05232
20,CCC1CN(Cc2ccccc2)CCN1Cc1nnc(C2CCC2)o1 (stereo not given),7.114
21,CN(C)c1ccc(-c2ccnc3c2ccn3C)nn1,-43.13
22,Cc1ccccc1N1CCN(C(=O)c2cnc(C3CC3)nc2)C(C)C1 (stereo not given),-6.259
23,Cc1n[nH]c(C)c1Sc1ccccc1NC(=O)CN1CCCC1,2.491
24,CN(C(=O)c1ccc(C2CCCO2)s1)C1CCS(=O)(=O)CC1 (stereo not given),4.966

row,SMILES,Percent Effect [%]
1,COc1cc(C)ccc1OCc1nc(C(=O)N2CCC(C)CC2)co1,-9.42
2,CCc1nc(N2CCCC(CO)(CCOC)C2)ncc1C (stereo not given),2.131
3,Cn1c(NC(=O)CCS(=O)(=O)C2CCCC2)nc2cc(Cl)ccc21,1.786
4,O=C1CC(c2ccc3c(c2)OCO3)c2cn[nH]c2N1 (stereo not given),104.3
5,COc1cc(CN2CCCC[C@]3(C)NC(=O)CC[C@H]23)ccc1F,73.04
6,O=C(NCCc1ccc(F)cc1)C1CN(C(=O)Cn2cncn2)C1,163.3
7,Cc1noc(C)c1-c1cncc(C2CCCN2Cc2ccncc2)n1 (stereo not given),-4.931
8,Cc1nc2c(cc1C(=O)O)CCN(Cc1ccsc1)CC2.O=C(O)C(F)(F)F.O=C(O)C(F)(F)F,107
9,CC(C)NC(=O)CN(C)C(=O)c1csc(Cc2ccccc2F)n1,122.3
10,O=C(CCn1cccn1)NCC(c1cccs1)N1CCCC1 (stereo not given),-57.56
11,Cc1nccc(-c2ccccc2)c1C(=O)N1CC[C@](C)(O)[C@H](C)C1,-6.254
12,COCCN1CC(Nc2nc(C(C)C)nc3c2cnn3C)CC1=O (stereo not given),0.2406
13,CC(C)(C)NC(=O)CN1CCCN(c2ccc(C#N)cn2)CC1,24.81
14,CCOc1nnc(CNC2CCCN(c3ccc(C)nn3)C2)s1 (stereo not given),6.809
15,CC(C)c1nnc2n1CCN(C(=O)c1cc3cc(F)ccc3[nH]1)C2,98.88
16,CNS(=O)(=O)c1cccc(C(C)NCc2ccncc2)c1 (stereo not given),-20.6
17,O=C(c1cc(-c2ccn(CC3CC3)n2)n2ccccc12)N1CCCO1,-14.88
18,Cl.N#Cc1cnc2ccccc2c1N1CCN(CCC(=O)O)CC1,-4.307
19,O=C(c1cc(Cl)ccc1F)N1CCCC1Cn1cccn1 (stereo not given),101.1
20,COCCCN(C)Cc1nc2c(cnn2C)c(=O)[nH]1,-7.298
21,Cc1nn(C)c(C)c1NC(=O)CN1CCCC1c1noc(C2CC2)n1 (stereo not given),-4.679
22,Cc1noc(C)c1C(=O)NCCN1CCOCC1,15.76
